According to PubChem BioAssay (NCI):
This is part of a sample that, as a whole, favours compounds with a hit. Of some 83,000 tested, about 20% had one in any assay.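 Each cell line was grown in a 96-well plate and treated with one concentration of compound for 48 hours. Values below 10 were considered active.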 A number with no mark means an inactive call. Activity calls are given as the source filed them.

The molecules below were run on HCC-2998 colon (assay: NCI-60 one-dose screen, 48 h (100 = growth as untreated, 0 = no growth, -100 = all killed)). Conditions: 10 µM unless noted.

Structure (SMILES)	growth
O=C(Nc1ccc(NCCN2CCOCC2)nc1)c1ccc([N+](=O)[O-])cc1	101%
COc1cc(-c2ncn(/C=C\C(=O)OC(C)C)n2)cc(C(F)(F)F)c1	-39.8% (active)
O=C(NNC(=O)N1c2ccccc2C=Cc2ccccc21)c1ccccc1	114%
CC(C)(C)n1cc(-c2ccnc(NCCNS(=O)(=O)c3ccc(Cl)cc3)c2)c(-c2cccc(O)c2)n1	36.7%
Clc1ccccc1-c1nc2ccccc2[nH]1	70.9%
CC(C)(C)n1cc(-c2ccnc(NCCNS(=O)(=O)c3ccc(C(F)(F)F)cc3)c2)c(-c2cccc(O)c2)n1	-0.263% (active)
CC(=O)Oc1csc(N(C(C)=O)c2cc(C(=O)O)cc(C(=O)O)c2)n1	98.6%
COc1ccncc1S(=O)(=O)NC(=O)Nc1ccc(Cl)c(Cl)c1	101%
COc1ccc(-c2nc(/C=N/Nc3cc(C)nc4ccc(Cl)cc34)c(C)o2)cc1	-48.3% (active)
COc1ccc(C(=O)N2NC(=O)/C(=C/c3ccccc3F)N=C2c2ccccc2)cc1	97.8%
CCOC(=O)CC(=O)OC	104%
CN1C=CN(Cc2ccc(-c3ccccn3)nc2)[CH-]1.CN1C=CN(Cc2ccc(-c3ccccn3)nc2)[CH-]1.[Au+3]	25.3%
COc1cccc(/C=C2\Oc3cc(OCCCN4CCCC4)ccc3C2=O)c1OC	113%
O=C1C(Cl)=C(Nc2ccccn2)C(=O)c2ccccc21	110%
Cc1ccc2[nH]c(=O)c3c(c2c1)Oc1ncn2nc(-c4ccco4)nc2c1C3c1ccc(Cl)cc1 (stereo unspecified)	98.1%
COc1ccc(C2CC(c3ccc(OC)cc3OC)=NN2c2ccc(S(N)(=O)=O)cc2)cc1 (stereo unspecified)	121%
c1ccc(-c2nnc(-c3ccccn3)s2)nc1	46.2%
Clc1cc2c(nn1)Nc1ccccc1S2	114%
O=[N+]([O-])c1cc(S(=O)(=O)Oc2ccccc2)ccc1Cl	-77.9% (active)
COc1cc(/C=N\NC(=O)CN2CCN(c3cc4c(cc3F)c(=O)c(C(=O)N/N=C/c3cc(OC)c(OC)c(OC)c3)cn4C3CC3)CC2)cc(OC)c1OC	-95.2% (active)
NC1=C(/C(N)=N/O)C(c2ccccc2)c2ccc3ccccc3c2O1 (stereo unspecified)	11.8%
OCc1ncc(-c2ccccc2)s1	79.6%

What follows are molecules tested on KM12 colon in the same assay as above. Conditions: 10 µM unless noted.

Structure (SMILES)	growth
O=C(NNC(=O)N1c2ccccc2C=Cc2ccccc21)c1ccc2ccccc2c1	98.6%
CCOC(=O)C1C(=O)C=C(c2ccc(OC)cc2)CC1c1sc(N(C)Cc2ccccc2)nc1Cl (stereo unspecified)	81.4%
CCc1cnc(=S)n(-c2ccccc2)c1	109%
CCN(CC)c1ccc2[nH]c3c(C(N)=O)cc(=O)c(=O)c=3oc2c1	9.09% (active)
CC1(C)C(=O)/C(=C\c2ccc(C(F)(F)F)cc2)C[C@]2(C)[C@H]3CC[C@@H]4[C@H]5[C@H](C(=O)/C=C/c6ccc(C(F)(F)F)cc6)CC[C@]5(CO)CC[C@@]4(C)[C@]3(C)CC[C@@H]12	99.2%
O=[N+]([O-])c1ccc(Sc2ncccn2)c([N+](=O)[O-])c1	55.9%
CC(C)(C)OC(=O)NC(CSCc1ccccc1)C(=O)ON1C(=O)CCC1=O (stereo unspecified)	109%
C/C(=C\c1ccc(OCC(=O)O)c(Cl)c1Cl)[N+](=O)[O-]	104%
CC(C)CC1NC(C)(C)CO1 (stereo unspecified)	110%
CC(NNC(C)c1ccccc1)c1ccccc1 (stereo unspecified)	115%
CC(C)(C)n1cc(-c2ccnc(NCCCNS(=O)(=O)c3ccc(C(F)(F)F)cc3)c2)c(-c2cccc(O)c2)n1	-14.2% (active)
CC(C)(C)n1cc(-c2ccnc(NCCCNS(=O)(=O)c3ccc(Br)cc3)c2)c(-c2cccc(O)c2)n1	1.78% (active)
Cn1cc(-c2cnc3ccc(NC(=O)Nc4ccc(F)c(Br)c4)cc3n2)cn1	12.7%
CC(C)(C)c1[nH]nc2c1C(c1cc3ccccc3[nH]c1=O)Nc1cc(C(=O)Nc3ccc(Cl)cc3)ccc1N2 (stereo unspecified)	50.2%
O=C([O][Sn]([O]C(=O)c1ccccn1)([c]1ccccc1)[c]1ccccc1)c1ccccn1	97.4%
CC(C)(C)N1CCC1C(N)=O (stereo unspecified)	99.2%
CC(C)(C)n1cc(-c2ccnc(NCCCNS(=O)(=O)c3ccc(Cl)cc3)c2)c(-c2cccc(O)c2)n1	-36.5% (active)
O=C(Nc1ccc(NCCN2CCOCC2)nc1)c1ccc([N+](=O)[O-])cc1	104%
COc1cc(-c2ncn(/C=C\C(=O)OC(C)C)n2)cc(C(F)(F)F)c1	0.0792% (active)
O=C(NNC(=O)N1c2ccccc2C=Cc2ccccc21)c1ccccc1	105%

Structure (SMILES)	growth
CC(C)(C)n1cc(-c2ccnc(NCCNS(=O)(=O)c3ccc(Cl)cc3)c2)c(-c2cccc(O)c2)n1	42.5%
Clc1ccccc1-c1nc2ccccc2[nH]1	97.5%
CC(C)(C)n1cc(-c2ccnc(NCCNS(=O)(=O)c3ccc(C(F)(F)F)cc3)c2)c(-c2cccc(O)c2)n1	41.8%
CC(=O)Oc1csc(N(C(C)=O)c2cc(C(=O)O)cc(C(=O)O)c2)n1	99.8%
COc1ccncc1S(=O)(=O)NC(=O)Nc1ccc(Cl)c(Cl)c1	91.9%
COc1ccc(-c2nc(/C=N/Nc3cc(C)nc4ccc(Cl)cc34)c(C)o2)cc1	-87% (active)
COc1ccc(C(=O)N2NC(=O)/C(=C/c3ccccc3F)N=C2c2ccccc2)cc1	106%
CCOC(=O)CC(=O)OC	115%
CN1C=CN(Cc2ccc(-c3ccccn3)nc2)[CH-]1.CN1C=CN(Cc2ccc(-c3ccccn3)nc2)[CH-]1.[Au+3]	24.9%
COc1cccc(/C=C2\Oc3cc(OCCCN4CCCC4)ccc3C2=O)c1OC	102%
O=C1C(Cl)=C(Nc2ccccn2)C(=O)c2ccccc21	86%
Cc1ccc2[nH]c(=O)c3c(c2c1)Oc1ncn2nc(-c4ccco4)nc2c1C3c1ccc(Cl)cc1 (stereo unspecified)	99.4%
COc1ccc(C2CC(c3ccc(OC)cc3OC)=NN2c2ccc(S(N)(=O)=O)cc2)cc1 (stereo unspecified)	86.4%
c1ccc(-c2nnc(-c3ccccn3)s2)nc1	97.3%
Clc1cc2c(nn1)Nc1ccccc1S2	102%
O=[N+]([O-])c1cc(S(=O)(=O)Oc2ccccc2)ccc1Cl	-71.8% (active)
COc1cc(/C=N\NC(=O)CN2CCN(c3cc4c(cc3F)c(=O)c(C(=O)N/N=C/c3cc(OC)c(OC)c(OC)c3)cn4C3CC3)CC2)cc(OC)c1OC	-61.7% (active)
NC1=C(/C(N)=N/O)C(c2ccccc2)c2ccc3ccccc3c2O1 (stereo unspecified)	11.1%
OCc1ncc(-c2ccccc2)s1	103%
